Compound activity deposited in PubChem BioAssay by National Center for Advancing Translational Sciences (NCATS).
GLP1R inv ag = inverse agonists of human GLP-1 receptor; 410,000 compounds, 1.6% hits; AID 624417; HEK293 GLP-1R CRE-luciferase, luminescence, 24 h; GLP-1R form is constitutively active; Potency, µM (series often up to 38.3 µM), for the others: at the top dose activity change, negative = inhibition, most hits filed as inhibitors; note: potency is the fitted concentration of half-maximal effect; % is set by controls: 0 for no effect and ±100 for the full control effect; nearly all actives have a fitted effect of over 55% in size
Target sequence (P43220 whole entry, looked up): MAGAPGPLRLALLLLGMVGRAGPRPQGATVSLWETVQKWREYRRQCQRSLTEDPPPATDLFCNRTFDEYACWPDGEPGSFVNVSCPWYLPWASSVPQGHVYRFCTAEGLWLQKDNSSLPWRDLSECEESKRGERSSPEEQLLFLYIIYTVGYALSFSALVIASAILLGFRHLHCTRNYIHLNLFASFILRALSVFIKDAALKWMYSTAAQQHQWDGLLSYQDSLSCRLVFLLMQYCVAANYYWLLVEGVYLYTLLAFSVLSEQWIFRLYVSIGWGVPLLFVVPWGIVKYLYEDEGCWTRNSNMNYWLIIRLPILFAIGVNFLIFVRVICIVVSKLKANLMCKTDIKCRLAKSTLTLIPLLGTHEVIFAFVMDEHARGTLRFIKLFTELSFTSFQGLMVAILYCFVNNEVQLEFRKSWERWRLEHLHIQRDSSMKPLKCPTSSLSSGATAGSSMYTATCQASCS
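HEK293 cells stably co-expressing constitutively active GLP-1R and a cAMP-responsive luciferase reporter were seeded in DMEM with 10% Nu serum, given compounds after 12 h, and incubated 24 h at 37 deg C. Luminescence was then read.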
DRD3 antagonist = antagonists of human D3 dopamine receptor. 360,000 compounds, 2.5% hits. max response, negative = inhibition, %. D3R cells, DiscoveRx beta-arrestin luminescence, antagonist mode; hits give low values. P35462. AID 652054; in the data active = max response below about -50%; inconclusive = no clear call, values can overlap the other calls; note: % is set by controls: 0 for no effect and ±100 for the full control effect
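Cells expressing the human receptor were seeded at 1500 cells/well, incubated overnight at 37 degrees C in 5% CO2, then exposed to library compounds with dopamine controls for 90 minutes at 37 degrees C before luminescent detection.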
DRD3 agonist = activates the human D3 dopamine receptor; P35462; D3R DiscoveRx beta-arrestin cells, luminescence, 90 min; max activation, %; 410,000 compounds, 0.58% hits; AID 652048; in the data active = max activation above about 30%; note: 0% is about no effect
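Cells at 1500/well, incubated overnight, then treated with pinned compounds (dopamine as control) for 90 min at 37 degrees C. DiscoveRx reagent added for 30 - 60 minutes at room temperature; luminescence read.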
GLP1R ag = GLP-1 receptor (human) agonism; P43220; HEK293 GLP-1R CRE-luciferase, luminescence, 4-6 h; cells express a hypersensitive GLP-1R form; Potency, µM (series often up to 45.6 µM), inactives show top-dose activation, most hits filed as activators; 380,000 compounds, 0.007% hits; AID 624172; note: potency is the fitted concentration of half-maximal effect; % of control where 0% means no effect
Active calls of the source: *; ? = inconclusive; . = no result shown. Hits are enriched below; roughly 4.3% of the tested compounds scored in any of these assays. Unless noted, calls come from the whole dose curve; as a rule, active = well fitted curve in the direction sought with a large enough effect; inconclusive = small, poorly fitted or top-dose-only effect, or another doubt; inactive = no such curve, though single readings can be large; an effect the other way counts as inactive or inconclusive.

SMILES	GLP1R inv ag	DRD3 antagonist	DRD3 agonist	GLP1R ag
Cc1ccc(C)c(-n2sc3ccc(F)cc3c2=O)c1	-36.1%	-80.6*	-1.2	-2.3%
COc1cc(NC(=O)CCn2cnc3ccccc3c2=O)cc(OC)c1	1.7%	.	-8.6	7.9%
Cc1ccc(NCCC(=O)c2ccc(Cl)cc2)cc1C	7.0%	-21.9	-7.3	1.2%
CC1CCN(CCC(=O)Nc2ccc3c(c2)CCC3)CC1	6.5%	-58.6*	-29.6	-5.4%
Cc1ccc(NC(=O)CSc2nnc(-c3ccco3)c(-c3ccco3)n2)cc1	?	-59.6*	-0.9	23.0%
COc1cccc(CN2CCN(c3ncccn3)CC2)c1	-16.4%	-58.6*	35.0*	-10.4%
CCc1cccc(C)c1NC(=O)CSc1nc2c(c(=O)[nH]1)CCC2	4.1%	.	0.5	.
Cc1ccc(-c2nn(-c3ccccc3)cc2/C=N/n2c(-c3cccs3)n[nH]c2=S)cc1	-27.5%	3.3	7.3	4.5%
CCC(C)NCCOCCOc1ccc(Cl)cc1Br (configuration not stated)	?	-82.8*	-20.6	15.0%
COc1ccc(COCC(O)CN2CC(C)OC(C)C2)cc1OC (configuration not stated)	0.0%	-154.0*	17.3	-0.5%
COc1ccc(C=O)cc1CN1CCCN(Cc2ccc(Cl)cc2)S1(=O)=O	7.08µM*	19.7	-9.2	18.3%
O=C(NCCCCc1ccccc1)c1cccc(NC(=O)C2CCCCC2)c1	11.2µM*	?	-20.5	-5.6%
COc1ccccc1N1CCN(CCN2C(=O)C3CCCN3C2=O)CC1 (configuration not stated)	2.0%	-59.2*	-34.4	-5.1%
COc1ccc([C@@H]2[C@@H]3C(=O)N(C(C)(C)C)C(=O)[C@@H]3[C@]3(Cc4ccc(Cl)cc4)C(=O)N(c4ccc(Br)cc4)C(=O)N23)cc1	10µM*	-24.4	4.8	-0.1%
Cc1cc2c(c(=O)n1Cc1ccco1)C(c1cccnc1)C(C#N)=C(N)O2 (configuration not stated)	-8.6%	-17.5	-0.1	11.3%
C=Cc1c(C)c2cc3nc(cc4[nH]c(cc5nc(cc1[nH]2)C(C)=C5CCC(=O)OC)c(CCC(=O)O)c4C)[C@@]1(C)C3=CC=C(C(=O)OC)[C@H]1C(=O)OC	.	.	8.4	.
O=C(NC(=S)Nc1ccc(F)c(Cl)c1)C1CC1	?	-7.8	10.1	16.7%
Cc1ccc(NC(=O)Cn2c(=O)n(Cc3nc(C)no3)c(=O)c3cc4c(cc32)OCO4)c(C)c1	3.1%	.	4.8	.
O=C(O)c1cccc(COc2ccc3c(c2)CCC3)c1	?	0.0	3.3	-6.1%
C=CCNC(=S)NNC(=O)c1cccn(Cc2cccc(Cl)c2)c1=O	33.2%	17.1	-21.0	-10.9%
Cn1c(CCNC(=O)c2ccco2)nc2cc(NC(=O)COc3ccc(Cl)cc3)ccc21	3.2%	.	1.0	.
S=c1[nH]nc(-c2cc(-c3ccccc3)n[nH]2)n1/N=C/c1ccc(Cl)cc1	128.2%	-55.0*	-17.5	23.7%
CC(=O)Oc1ccc2c(c1)C(=O)CCCCCC(=O)O2	7.5%	-70.0*	0.0	6.0%
O=C(Nc1cccc2c(=O)cc(-c3nn[nH]n3)oc12)c1ccc(OCCCCc2ccccc2)cc1	.	.	-10.5	-1.7%
Cc1ccc(NC(=O)N2CCCC2C(=O)Nc2c(C)cc(C)cc2C)cc1 (configuration not stated)	-13.2%	6.0	10.1	11.5%
SMILES	GLP1R inv ag	DRD3 antagonist	DRD3 agonist	GLP1R ag
CCCc1nnc(NC(=O)c2nc(S(=O)(=O)Cc3ccc(C)cc3)ncc2Cl)s1	?	-65.5*	-10.7	-4.6%
O=S1(=O)CCN(Cc2csc(-c3cccs3)n2)CC1	?	3.1	9.6	2.7%
O=C(CSc1nc2ccccc2c2nc(-c3ccccc3)nn12)Nc1ccc(Br)cc1	0.8%	.	-8.6	.
COc1cc(NC(=O)c2ccccc2)c(OC)cc1NC(=O)CN1CCCCC1	5.01µM*	-11.9	-2.6	?
CC(C)NS(=O)(=O)c1ccc(NC(=O)C(C)Oc2ccc(C(=O)c3ccccc3)cc2)cc1 (configuration not stated)	?	-54.3*	-12.7	-5.0%
COC(=O)c1cc(S(=O)(=O)N2CCOCC2)c(Cl)cc1N1CCOCC1	26.5%	?	1.6	-10.1%
O=C1OC(OC(=O)c2cccnc2Nc2cccc(C(F)(F)F)c2)c2ccccc21 (configuration not stated)	.	.	2.8	-3.9%
Cc1ccc(-n2nnnc2SCC(=O)Nc2cc(C)on2)c(C)c1	9.2%	0.6	3.9	0.5%
C(=N\N1CCN(C2c3ccccc3-c3ccccc32)CC1)/c1ccccn1	-12.9%	-15.0	-5.2	-13.1%
CCc1nc2ccc(C(=O)N(C)CC(=O)Nc3ccc(Cl)c(C(F)(F)F)c3)cc2nc1CC	8.91µM*	21.2	-2.3	-23.6%
COc1ccc(-c2nncnn2)cc1	18.2%	-52.1*	-1.8	4.8%
COc1cc(OC)cc(C(=O)Nc2nc(-c3nnn(-c4ccc(F)c(Cl)c4)c3C)ns2)c1	-13.2%	.	-10.3	.
Cc1cccc(C(=O)NC2CC3CCCC(C2)N3Cc2ccccc2)c1 (configuration not stated)	-21.2%	-111.6*	-29.7	-0.2%
CC(C)CNC(=O)COC(=O)c1c2c(nc3ccccc13)/C(=C\c1cccs1)CC2	4.47µM*	43.7	11.3	-8.8%
Cc1cccc(NNC(=O)C(=O)NNc2cccc(C)c2)c1	?	4.3	14.4	-4.3%
Cc1ccc(NC(=O)CN(C)C(=O)Cc2ccc(Cl)c(Cl)c2)cc1	7.94µM*	-14.1	-23.6	14.3%
COc1ccccc1Nc1ccc(C(=O)O)cc1[N+](=O)[O-]	-6.2%	-58.9*	-16.9	-0.6%
COc1cn(CC(=O)Nc2cc(C)cc(C)c2)c(CN2CCCCC2)cc1=O	6.2%	.	8.4	.
Cc1cccc(C)c1-n1nnnc1C(c1ccnc2ccccc12)N1CCN(C/C=C/c2ccccc2)CC1 (configuration not stated)	?	-116.4*	-14.3	0.6%
CC(CN1CCOCC1)OC(=O)c1ccc(Br)cc1 (configuration not stated)	?	-67.3*	-17.6	1.1%
COc1ccc(OC)c(-c2csc(NC(=O)Cc3ccc(F)cc3)n2)c1	?	18.6	-1.3	25.6%
COc1ccc(OC)c(C2C3CN(C(C)C)CC=C3C(C#N)=C(N)C2(C#N)C#N)c1 (configuration not stated)	-1.0%	-58.5*	1.1	-4.2%
Cc1ccsc1CN(C)CC(=O)Nc1ccc([N+](=O)[O-])cc1Cl	?	-7.8	-7.1	?
COc1cccc(NC(=O)CSc2nc3ccc(NC(=O)c4ccco4)cc3s2)c1	-14.6%	.	7.1	.
COc1ccc(N2CCN(CCCNC(=O)c3ccc4nc(CCc5ccccc5)oc4c3)CC2)cc1	-13.9%	.	-0.1	.
COc1ccccc1CNc1nc(NCCOc2ccccc2)c2sccc2n1	?	3.5	0.9	-6.8%
C=CCNc1nc(NCc2ccc(NC(C)=O)cc2)c2sc(-c3ccccc3)cc2n1	?	-14.2	-2.9	-9.5%
O=C(NOCc1ccccc1)c1ccc(Cl)cc1	?	6.5	6.9	-1.4%
CC1=Nc2ccccc2/C1=C\c1sc(Nc2ccc(C)cc2)nc1O	?	-54.2*	-14.0	20.4%
